# Bioassay records (PubChem BioAssay)
# L3MBTL1 block: blocks human L3MBTL1 | 230,000 compounds, 0.66% hits | Q9Y468 | AlphaScreen L3MBTL1–H3K9me1 peptide binding | Potency, µM (doses to about 57.1 µM), actives largely listed as inhibitors; further: nearly all actives have a fitted effect of over 60% in size
#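 AlphaScreen assay: L3MBTL1 (50 nM final) was preincubated 30 min at room temperature with biotinylated H3(1-15)K9me1 peptide (75 nM final), then 30 min with library compounds; streptavidin donor and nickel chelate acceptor beads (10 ug/mL final) added, 30 min dark.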
# G9a block: blocks human histone lysine methyltransferase G9a. Potency, µM (series often up to 102 µM), usual class: inhibitors. G9a H3K9 monomethylation, AlphaScreen, 2 h. 350,000 compounds, 8.8% hits. Q96KQ7. AID 504332; further: nearly all actives have a fitted effect of over 75% in size
# Target sequence (Q96KQ7 913-1193 limits assumed): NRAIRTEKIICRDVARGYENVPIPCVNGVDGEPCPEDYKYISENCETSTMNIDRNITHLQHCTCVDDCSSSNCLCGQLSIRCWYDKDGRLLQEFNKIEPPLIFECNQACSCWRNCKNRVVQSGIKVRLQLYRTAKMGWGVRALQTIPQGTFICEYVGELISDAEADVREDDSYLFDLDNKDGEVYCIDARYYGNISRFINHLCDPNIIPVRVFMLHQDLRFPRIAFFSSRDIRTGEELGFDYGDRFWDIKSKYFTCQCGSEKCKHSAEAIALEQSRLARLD
#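 Using a bead-based AlphaScreen, monomethylated H3K9 product from 2 h room-temperature reactions (G9a 20 nM, peptide 500 nM, SAM 20 uM) was detected with 0.5 ug/mL rabbit anti-H3K9me1 antibody.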
# HP1b binding inh: inhibitors of HP1-beta chromodomain binding to methylated histone tails; AlphaScreen HP1-beta / biotin-H3K9me3 peptide binding; Potency, µM (highest dose often 114 µM), usual class: inhibitors; 390,000 compounds, 0.56% hits; AID 540317; further: nearly all actives have a fitted effect of over 70% in size
#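 HP1-beta protein (50 nM final) preincubated 30 min at room temperature with biotinylated H3(1-18)K9me3 peptide (50 nM) in PBS pH 7.4, 0.01% Tween-20, then compound added for 30 min. AlphaScreen streptavidin donor/nickel chelate acceptor beads (10 ug/mL final), 30 min dark, luminescence read.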
# Sfp PPTase inh: Sfp phosphopantetheinyl transferase inhibition; 310,000 compounds, 3.5% hits; Biochemical Sfp PPTase activity, qHTS; Potency, µM, usual class: inhibitors; Q9F4F7;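 further: the enzyme is Sfp with the accession as filed and its product quenches rhodamine fluorescence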
#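 With Hepes-Na pH 7.6 buffer containing 10 mM MgCl2, Sfp (15 nM) modified BHQ-2-YbbR (12.5 uM) using rhodamine-CoA (5 uM). Two reads 30 minutes apart at 525/598 nm yielded each well's rate.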
# JMJD2A Tudor: inhibitors of human JMJD2A Tudor domain. 390,000 compounds, 4.4% hits. AlphaScreen JMJD2A-Tudor / H3K4me3 peptide binding. O75164. Potency, µM (doses to about 114 µM), actives largely listed as inhibitors; further: nearly all actives have a fitted effect of over 50% in size
# BAZ2B block: inhibitors of human BAZ2B bromodomain. AlphaScreen BAZ2B-H3K14Ac peptide displacement. 360,000 compounds, 4.4% hits. Potency, µM (titrated, usually from 114 µM), actives largely listed as inhibitors; further: nearly all actives have a fitted effect of over 60% in size
#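 Multi-concentration screen (max 110 uM) measuring displacement of acetylated histone H3 peptide from BAZ2B by AlphaScreen, using 50 nM protein, 50 nM peptide and 10 ug/mL streptavidin donor plus Ni-chelate acceptor beads.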
# Numbers stand for hits; 0 = inactive; ? = inconclusive; - = no result given; [ ] = dose if it differs, or a comment. The list is not random: actives were taken first. Their share in the collection is about 12%. The call rests on the fitted dose curve; in most records, active means well fitted curve in the direction sought with a large enough effect; inconclusive means small, poorly fitted or top-dose-only effect, or another doubt; inactive means no such curve, though single readings can be large; an effect the other way counts as inactive or inconclusive.
SMILES,L3MBTL1 block,G9a block,HP1b binding inh,Sfp PPTase inh,JMJD2A Tudor,BAZ2B block
COc1ccc(CNc2ncc(-c3ccc(Cl)cc3)n2C)c(OC)c1OC,0,71µM,?,0,25µM,?
O=C(NC1CCCCCC1)C1CCN(C(=O)N2CCOc3ccc(Cl)cc32)CC1,-,7.94µM,0,-,?,?
c1cnc(N2CCN(Cc3ccc4c(c3)OCO4)CC2)nc1,0,0,0,0,0,0
Cc1nc(N2CCOCC2)c2c(C(=O)NCc3ccc(Cl)cc3)c(C)oc2n1,-,0,0,-,0,0
CN(C)c1ccc(/C=C2\CCC/C(=C\c3ccccc3)C2=O)cc1,0,3.5µM,0,?,?,?
CCn1c(=S)sc2c(=O)n(CC(=O)Nc3cccc(Cl)c3)c(C)nc21,-,0,0,?,0,0
C[C@@H]1CN2[C@H](c3ccc(Br)cc3)[C@H](C)CC[C@H]2C(=O)O1,-,-,-,0,-,-
O/N=C/c1ccc2ccccc2n1,-,-,0,0,0,0
COc1ccccc1-c1nnc(NC(=O)c2ccc(S(=O)(=O)N3CCOCC3)cc2)o1,-,0[12.7 µM],0,0,79.4µM,0
CC(=O)[C@@H]1[C@@H]2C(=O)N(C3CCCCC3)C(=O)[C@@H]2C2c3ccccc3C=CN21 (stereo partly specified),0,0[0.501 µM],-,0,-,?
CC/C(C)=N\N=C\c1c(O)n(CC)c2cc(C3=NNC(=O)CC3)ccc12,0,8.91µM,0,0,0,0
CCc1cc(-c2n[nH]c(C)c2-c2ccccc2Cl)c(O)cc1OC,-,40µM,0,0,?,?
CCCCn1c(N)c(N(CC(C)C)C(=O)c2ccc(-c3ccc([N+](=O)[O-])cc3)o2)c(=O)[nH]c1=O,0,40µM,0,-,0,0
CCc1cc(-c2n[nH]c(=S)n2-c2cccc(C)c2)cs1,-,?,0,50µM,32µM,0
COc1ccc(OC)c(/C=N/NC(=O)c2cnccn2)c1,0,-,0,0,0,0
O=C(Nc1ccc2ccccc2c1)[C@@H]1C[C@H]1[C@@H](NP(=O)(c1ccccc1)c1ccccc1)c1ccccc1,0,50µM,0,0,0,0
CCOc1cc(-c2sc(Nc3cc(C)ccc3OC)n[n+]2-c2ccccc2)ccc1OC,0,0[12.7 µM],0,-,56µM,56µM
CCn1c(=N)n(CCOc2ccc(Br)cc2)c2ccccc21,-,0,0,-,0,0
COc1ccc(/C=N/NC(=O)c2ccoc2C)cc1CN1CCN(c2ccc(F)cc2)CC1,-,?,?,0,?,79.4µM
CCS(=O)(=O)N1CCC2(CC1)OC(=O)C(C)=C2C(=O)NCc1ccc(OC)c(OC)c1,-,0,0,-,0,0
CC(=O)NC(CC(=O)Nc1ccc(S(=O)(=O)N2CCCC2)cc1)c1ccccc1 (stereo unspecified),0,28µM,0,0,0,-
O=C(/C(=C(\[O-])c1ccccc1)[n+]1ccc2ccccc2c1)c1ccc(Cl)cc1,0,20µM,0,0,0,0
